Most compounds without a hit are left out; they make up all but 5.2% or so of the library.
SKN-1 block: suppressors of acrylamide-induced Pgst-4::GFP reporter in worms, primary screen, SKN-1 inhibitor project, whole organism, uHTS, GFP/RFP fluorescence ratio, strain VP596 | C. elegans VP596 Pgst-4::GFP/RFP ratio, 24 h | inhibition, % at 21.8 µM | 0.49% of 360,000 active;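 active = interference check ratio from 0.5 to 1.5 plus GFP to RFP signal ratio inhibition reaching or exceeding a fixed threshold, cut at about 30% in these data, passing the limit was not always enough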
esBAF inh: Bmi1 luciferase reporter increase in mESCs, primary screen, esBAF inhibitor project, mouse ES cells, Bmi1 luciferase knock-in, single point; reporter increase, % at 12.5 µM; 2% of 350,000 active; 24 h; 100% = twice the neutral-well signal; AID 602393, 2012; in the data active = activation above about 40%;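 also: 0% = median of the plate's neutral control wells and 100% = double that signal; a rise in the Bmi1 reporter signal indicates esBAF inhibition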
NadD block: inhibitors of S. aureus NadD, primary screen, biochemical, colorimetric, uHTS; Nicotinate-nucleotide adenylyltransferase NadD (Staphylococcus aureus N315); purified NadD enzyme, colorimetric absorbance read-out; inhibition, % at 20 µM; 0.78% of 360,000 active; AID 602399, 2012; in the data active = inhibition above about 26%
SMARCA2 act: SMARCA2 (BRM) function activators, primary screen, cell-based, luminescence, high throughput | activation, % at 9.1 µM | 1% of 370,000 active | MG213 cells, MMTV-luciferase reporter, dexamethasone, overnight; in the data active = activation above about 7.8%;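 also: 0% = vehicle wells and 100% = reference activator wells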
GRIN3A LBD mod: binders of NR3A ligand-binding domain, primary screen, biophysical, differential scanning fluorimetry, uHTS | NR3A LBD differential scanning fluorimetry, Tm shift; 0% = protein alone, 100% = glycine-bound protein | Tm shift relative to glycine control, % at 25 µM | 2.5% of 340,000 active | AID 1259313, 2017;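 active = melting temperature shift of at least 10% of the positive control shift, at one fixed dose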
Vif inh: HIV Vif self-association inhibitors, primary screen, imaging, HEK293T, single point. inhibition, % at 7.49 µM. HEK293T cells, Vif self-association by quenched fluorescence, 24 h. 0.35% of 340,000 active. AID 602346, 2012; in the data active = inhibition above about 50%, passing the limit was not always enough
SMARCA2 conf: SMARCA2 (BRM) function activators, confirmation, cell-based, luminescence, triplicate; activation, % at 9.1 µM; MG213 cells, MMTV-luciferase with dexamethasone, overnight; MG213 cells expressing E1A, Rb sequestered; DMSO wells 0%, reference activator 100%; 30% of 3,500 active; AID 652260, 2013; shares compounds with SMARCA2 act;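 active = activation above its plate's cutoff, the mean activation of tested wells plus 3 SD, cut at about 7.9% in these data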
GAL4-VP16 Luc: GAL4-VP16 luciferase reporter activation, counter-screen for SMARCA2 (BRM) activator project, cell-based, pG5luc, luminescence, high throughput; AID 686939, 2013; 41% of 3,500 active; activation, % at 9.1 µM; shares compounds with SMARCA2 act; HEK293 GAL4-VP16 pG5luc reporter; scaled: DMSO wells 0%, SAHA wells 100%;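 active = activation above the solvent-only control well mean plus 3 SD, averaged across control plates, cut at about 5.2% in these data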
Numbers without * were called inactive; ? = inconclusive; nt = not tested or not shown.

SMILES	SKN-1 block	esBAF inh	NadD block	SMARCA2 act	GRIN3A LBD mod	Vif inh	SMARCA2 conf	GAL4-VP16 Luc
COc1ccc(NC(=O)N2C[C@@H](O)COC[C@@H]3O[C@H](CC(=O)NC4Cc5ccccc5C4)CC[C@H]32)cc1	nt	-1	nt	nt	nt	nt	nt	nt
O=C(CSc1nnc2ccccn12)Nc1ncc(Cl)cc1Cl	19	?	-2	9.5*	0	11	8.4*	3
COc1ccc([C@H]2N[C@]3(CCCN(Cc4ccco4)C3=O)[C@H]3C(=O)N(Cc4ccccc4)C(=O)[C@@H]23)cc1	-9	-4	2	9.0*	nt	nt	-4	0
Cc1cccc(S(=O)(=O)N[C@H]2CC[C@@H](CCNC(=O)CCN3CCCCC3)O[C@@H]2CO)c1	nt	-1	nt	nt	nt	nt	nt	nt
COC(=O)C[C@H]1C[C@H]2c3cc(NC(=O)CN(C)C)ccc3O[C@H]2[C@@H](CO)O1	nt	7	nt	nt	nt	nt	nt	nt
CC(C)CC#Cc1cnc2c(c1)C(=O)N([C@H](C)CO)C[C@H](C)[C@@H](CN(C)S(=O)(=O)c1cn(C)cn1)O2	nt	1	nt	nt	nt	nt	nt	nt
C[C@H](CO)N1C[C@H](C)[C@H](CN(C)S(C)(=O)=O)Oc2cc(C#CC3CC3)ccc2S1(=O)=O	nt	0	nt	nt	nt	nt	nt	nt
CCN1[C@@H]2c3ccc(-c4ccncc4)c(=O)n3C[C@@H]2[C@@H](CO)[C@@H]1C(=O)NCc1ccccc1	nt	2	nt	nt	nt	nt	nt	nt
CC(=O)CC1OC(=O)C(Br)=C1NCc1ccccc1 (centres undefined)	12	-9	-4	13*	-4	nt	-4	3
Cn1c(C2=C(O)CN(Cc3ccccc3)C2=N)nc2ccccc21	-3	nt	1	8.6*	2	3	0	3
COc1cc2c[n+](C)c3c4ccccc4ccc3c2cc1OC	7	25	-4	11*	0	-8	42*	1
Cc1cc(F)ccc1-c1cc(C(=O)Nc2ccccc2)[nH]n1	30	-60	-6	1	nt	4	nt	nt
Cc1ccc2nc(/C(C#N)=N/O)[nH]c2c1	-3	2	5	1	-12	6	nt	nt
CCC(C)Nc1nc(C)nc2c1nnn2Cc1ccccc1 (centres undefined)	nt	nt	nt	8.0*	nt	nt	6	1
Cc1ccc(/C=N/NC(=O)Nc2ccccc2)o1	0	nt	-4	8.2*	-1	5	12*	10*
CO[C@H]1CN(C)C(=O)c2ccc(NS(=O)(=O)c3ccccc3Cl)cc2OC[C@@H](C)NC[C@H]1C	nt	-2	nt	nt	nt	nt	nt	nt
Cc1cc(C)c(C#N)c(SCc2cc3c(cc2Cl)OCO3)n1	5	nt	-7	13*	1	-1	-2	0
c1ccc(-c2nccc3ccccc23)cc1	7	nt	-1	-3	1	-4	nt	nt
CC(C)Oc1ccc(C2CC(=O)N(c3cccc(C(=O)O)c3)C2=O)cc1 (centres undefined)	1	56*	-5	9.8*	0	9	2	2
CC1(C(=O)NS(=O)(=O)Cc2ccccc2)CCN1C(=O)Cc1ccc(-c2ccccc2)cc1 (centres undefined)	9	2	6	8.3*	nt	-6	-5	0
Nc1nc(Nc2ccccc2)sc1C(=O)c1ccccc1	10	nt	-7	11*	1	-17	12*	8.1*
CCOC(=O)Nc1ccc2c(c1)C(=NNC(=S)NC)c1ccccc1-2	31	nt	-10	9.8*	nt	-4	16*	8.4*
COCC(=O)Nc1ccc2c(c1)OC[C@H](C)N(Cc1cccc(F)c1)C[C@@H](C)[C@@H](OC)CN(C)C2=O	nt	2	nt	nt	nt	nt	nt	nt
O=C(C[C@@H]1CC[C@H]2[C@@H](COC[C@@H](O)CN2S(=O)(=O)c2ccc(F)cc2)O1)NCC1CCCCC1	nt	-4	nt	nt	nt	nt	nt	nt
O=C(C[C@H]1C[C@H]2c3cc(NS(=O)(=O)c4ccc(F)cc4)ccc3O[C@H]2[C@@H](CO)O1)NCc1ccc(Oc2ccccc2)cc1	nt	-20	nt	nt	nt	nt	nt	nt
SMILES	SKN-1 block	esBAF inh	NadD block	SMARCA2 act	GRIN3A LBD mod	Vif inh	SMARCA2 conf	GAL4-VP16 Luc
COc1cc(/C=N/NC(=O)c2ccccn2)cc2c1OCO2	7	nt	-4	17*	-1	5	8.5*	8.5*
COc1ccc(C(=O)Cn2c(C(C)=O)nc3ccccc32)cc1	5	nt	3	-1	-1	-6	nt	nt
CCS(=O)(=O)Nc1ccc2c(c1)C(=O)N(C)[C@@H]1CC[C@@H](CC(=O)Nc3ccccc3)O[C@@H]1CO2	nt	2	nt	nt	nt	nt	nt	nt
O=C(N/N=C/c1ccc2c(c1)OCO2)C1COc2ccccc2O1 (centres undefined)	4	-8	1	8.5*	0	-1	5	1
COCC(=O)N(C)C[C@H]1Oc2cc(-c3ccc(OC)cc3)ccc2S(=O)(=O)N([C@@H](C)CO)C[C@@H]1C	nt	-8	nt	nt	nt	nt	nt	nt
CN(C(=O)c1cc2sccc2n1C)C1CCCCC1	5	37	-5	8.9*	-2	8	2	7.5*
N#C/C(=C\c1ccc(O)c(O)c1)C(=O)Nc1ccccc1	17	?	-1	9.8*	3	?	0	4
O=C(N/N=C/c1cccc2ccccc12)c1cccnc1	-4	7	-5	9.1*	-6	-11	1	3
CO[C@@H]1CN(C)C(=O)c2cc(NC(=O)Nc3ccccc3)ccc2OC[C@@H](C)N(C(=O)Nc2c(C)noc2C)C[C@@H]1C	nt	-1	nt	nt	nt	nt	nt	nt
CCSc1nc(=S)n(Cc2ccccc2)c(C)c1C(C)=O	-1	-1	1	-2	-3	-4	nt	nt
O=C(N/N=C/c1ccccc1F)c1csc2c1CCCC2	10	nt	1	12*	0	10	8.6*	10*
C[C@@H]1CN([C@H](C)CO)C(=O)Cc2cc(NC(=O)Cc3ccccc3)ccc2O[C@@H]1CN(C)S(C)(=O)=O	nt	-1	nt	nt	nt	nt	nt	nt
COc1ccc(-c2cnc3c(NC=O)cc(-c4ccc(F)cc4)cn23)cc1OC	12	-40	3	15*	nt	nt	14*	6.3*
Cc1ccc(NC(=O)c2ccc3nc[nH]c3c2)nc1	-14	nt	-7	4	1	4	nt	nt
CCc1ccc(-c2cc3c(=O)n(CC(=O)NCCCN4CCC(Cc5ccccc5)CC4)nc(C)n3n2)cc1	-6	-21	7	10*	2	9	-11	3
